UHRF1 MBD2 ctr = UHRF1 methylated DNA binding inhibitors, primary screen, counter-screen for MBD2 inhibitor project, biochemical, TR-FRET, human UHRF1, single concentration. actives 0.75% (n = 370,000). UHRF1 binding to methylated oligo. inhibition, % at 4.4 µM. E3 ubiquitin-protein ligase UHRF1 (Homo sapiens), Q96T88;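 note: UHRF1 SRA domain binding a hemimethylated CpG hairpin DNA probe; 0% = median of test compound wells and 100% = reference inhibitor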
LEDGF integ inh = blockers of LEDGF/p75-dependent integrase strand transfer – biochemical, TR-FRET, high throughput, primary screen | HIV-1 integrase (with human LEDGF/p75) | TR-FRET IN-LEDGF/p75 DNA integration, Eu/Cy5 | inhibition, % at 3.7 µM | actives 0.64% (n = 370,000);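 active = inhibition above the screen-wide mean plus 3 SD, cut at about 13% in these data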;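 note: signal is the Cy5 over europium emission ratio at 671 and 618 nm; 0% = plate median of compound wells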
PLC-gamma1 inh = PLC-gamma1 enzyme inhibitors, primary screen, biochemical, fluorescence, purified enzyme | 1-phosphatidylinositol 4,5-bisphosphate phosphodiesterase gamma-1 (Homo sapiens), P19174 | actives 0.84% (n = 370,000) | inhibition, % at 12.2 µM | fluorogenic substrate | AID 720700, 2013; in the data active = inhibition above about 9.5%
Target sequence (P19174 whole entry, looked up): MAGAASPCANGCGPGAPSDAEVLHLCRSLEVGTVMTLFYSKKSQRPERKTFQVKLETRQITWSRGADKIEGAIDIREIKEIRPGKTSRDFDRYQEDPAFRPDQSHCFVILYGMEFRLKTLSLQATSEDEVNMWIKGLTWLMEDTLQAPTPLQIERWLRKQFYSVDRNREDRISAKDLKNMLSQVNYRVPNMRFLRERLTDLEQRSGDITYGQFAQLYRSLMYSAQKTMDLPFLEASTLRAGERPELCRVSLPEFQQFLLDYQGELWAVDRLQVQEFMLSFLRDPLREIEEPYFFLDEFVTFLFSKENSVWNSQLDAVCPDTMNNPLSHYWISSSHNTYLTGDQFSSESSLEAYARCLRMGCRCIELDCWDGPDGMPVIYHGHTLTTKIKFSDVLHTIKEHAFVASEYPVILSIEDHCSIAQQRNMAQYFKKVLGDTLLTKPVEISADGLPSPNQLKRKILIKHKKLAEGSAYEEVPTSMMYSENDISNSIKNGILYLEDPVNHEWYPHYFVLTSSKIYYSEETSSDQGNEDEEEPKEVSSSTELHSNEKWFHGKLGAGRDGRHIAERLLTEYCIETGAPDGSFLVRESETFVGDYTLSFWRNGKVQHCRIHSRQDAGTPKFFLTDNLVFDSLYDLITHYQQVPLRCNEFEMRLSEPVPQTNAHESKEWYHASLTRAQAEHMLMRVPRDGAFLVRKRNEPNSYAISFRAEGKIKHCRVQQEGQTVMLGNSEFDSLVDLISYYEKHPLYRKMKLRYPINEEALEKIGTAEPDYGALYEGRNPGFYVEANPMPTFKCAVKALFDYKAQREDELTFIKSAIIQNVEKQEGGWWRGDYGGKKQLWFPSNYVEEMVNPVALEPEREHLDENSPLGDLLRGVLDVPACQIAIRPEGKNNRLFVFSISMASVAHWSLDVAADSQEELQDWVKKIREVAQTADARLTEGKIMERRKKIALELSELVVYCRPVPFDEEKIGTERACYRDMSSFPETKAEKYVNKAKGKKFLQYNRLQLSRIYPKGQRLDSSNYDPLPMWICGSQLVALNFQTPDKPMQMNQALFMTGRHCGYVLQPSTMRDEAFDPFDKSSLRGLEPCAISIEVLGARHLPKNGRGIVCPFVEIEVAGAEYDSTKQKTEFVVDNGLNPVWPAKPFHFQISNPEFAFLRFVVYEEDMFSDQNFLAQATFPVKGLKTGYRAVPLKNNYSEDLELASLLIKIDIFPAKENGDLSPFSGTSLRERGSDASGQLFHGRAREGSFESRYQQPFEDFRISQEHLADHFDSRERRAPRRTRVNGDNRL
MBD2 DNA inh = inhibitors of MBD2 binding to methylated DNA, primary screen, biochemical, TR-FRET, DNA-binding domain, human. inhibition, % at 4.4 µM. AID 686964, 2013. MBD2 binding to methylated oligonucleotide. Methyl-CpG-binding domain protein 2 (Homo sapiens), Q9UBB5. actives 0.31% (n = 370,000); in the data active = inhibition above about 13%
PLCb3 inh = human PLC-beta3 inhibitors, primary screen, biochemical, fluorescence; 1-phosphatidylinositol 4,5-bisphosphate phosphodiesterase beta-3 (Homo sapiens), Q01970; Purified PLC-beta3, fluorogenic substrate; inhibition, % at 12.2 µM; actives 0.18% (n = 370,000); in the data active = inhibition above about 11%;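 note: 0% = median of compound wells on plate and 100% = full blocker control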
UHRF1 ctr MBD2 = UHRF1 methylated DNA binding inhibitors, counter-screen for MBD2 inhibitor project, biochemical, TR-FRET, human UHRF1. actives 25% (n = 1,000). inhibition, % at 4.4 µM. UHRF1 binding to methylated oligonucleotide. shares compounds with MBD2 DNA inh;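 note: UHRF1 SRA domain binding a labeled hemimethylated CpG hairpin DNA; 0% = vehicle only and 100% = reference inhibitor with vehicle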
MBD2 confirm = inhibitors of MBD2 binding to methylated DNA, confirmation, biochemical, TR-FRET, DNA-binding domain, human. shares compounds with MBD2 DNA inh. TR-FRET MBD2-DBD binding to methylated oligonucleotide. inhibition, % at 4.4 µM. actives 26% (n = 1,000); in the data active = inhibition above about 14%
Starred values were filed as active, the others as inactive; i = inactive. This is a sample that favours compounds with a hit; in the whole collection about 2.3% have one here. Cut-off read from the data, not from the text of the source, unless noted: active = inhibition above about 21%; inactive = the rest.

SMILES | UHRF1 MBD2 ctr | LEDGF integ inh | PLC-gamma1 inh | MBD2 DNA inh | PLCb3 inh | others
O=S1(=O)c2c(cccc2N2CC[C@@H](O)C2)O[C@@H]2CCN1C2 | -1 | -1 | -2 | 2 | -2
CCOC(=O)C1=C(COC(=O)c2cccnc2Cl)NC(=O)NC1C (configuration not stated) | -2 | 6 | 0 | 19* | -4 | UHRF1 ctr MBD2=2;MBD2 confirm=3
CC(C)C[C@H](NC(C)(C)C(=O)NC1CCCCC1)C(=O)NCC(c1ccccc1)c1ccccc1 | 1 | -5 | 1 | 21* | 4 | UHRF1 ctr MBD2=1;MBD2 confirm=2
Clc1ccc(Nc2nc(-c3ccncc3)cs2)cc1 | 0 | -2 | -3 | -2 | -4
NS(=O)(=O)c1ccc(N/C=C\C(=O)c2ccc3ccccc3c2)cc1 | 22* | 9 | -19 | 9 | -26
COC(=O)C1CN(Cc2cn(CCOC(C)=O)nn2)CCS(=O)(=O)N1Cc1ccc(OC)cc1 (configuration not stated) | 14 | 5 | 5 | 9 | 4
O=C(NCCc1ccccc1F)C1CC(=O)N(c2ccccc2)C1 (configuration not stated) | -2 | 5 | 4 | -3 | -1
O=C(Nc1ccc2ccccc2c1)NC1CCCCN(Cc2ccc(Cl)cc2)C1=O (configuration not stated) | 2 | -3 | 3 | 2 | 3
Cc1cc(NC(=O)c2ccc(NS(=O)(=O)c3ccccc3)cc2)no1 | 0 | 5 | 4 | -2 | 0
O=C(Nc1ccc(OC(F)(F)F)cc1)Nc1c(-c2ccccc2)nc2ncccn12 | -5 | 1 | -435 | 1 | i
CCCOc1ccc(N2C(=O)CC(N(Cc3ccco3)C(=O)CCC(=O)O)C2=O)cc1 (configuration not stated) | 2 | -3 | 0 | 16* | -9 | UHRF1 ctr MBD2=4;MBD2 confirm=2
Cc1cc(C)cc(C(=O)Nc2ccc(N3CCCC3)cc2)c1 | 47* | -3 | -11 | 1 | -10
CCCCn1c(=O)c(F)cn(Cc2ccc(OC)c([N+](=O)[O-])c2)c1=O | 3 | -7 | 4 | -2 | 3
COc1cc2cc(CCCOC(=O)c3ccc(C(F)(F)F)cc3)oc(=O)c2cc1OC | 2 | 2 | 2 | 20* | -5 | UHRF1 ctr MBD2=2;MBD2 confirm=8
CN1C=C/C(=C\c2cc[n+](C)c3ccccc23)c2ccccc21 | 27* | 2 | -7 | 10 | -13
CC(C)[C@H](NC(=O)[C@@H]1CCCN1)C(=O)N1CCC2CCN(S(=O)(=O)c3ccccc3)CC21 (some centres not stated) | 0 | -4 | -1 | 1 | 3
COc1cccc(-n2c(=O)c3c(C)c(C(=O)N(C)C)sc3n(CC(=O)NCC3CCCO3)c2=O)c1 (configuration not stated) | -2 | -8 | 0 | 16* | -6 | UHRF1 ctr MBD2=8;MBD2 confirm=4
COc1ccc(S(=O)(=O)N2CCN(C(=O)CCc3c[nH]c4ccccc34)CC2)cc1 | 2 | -6 | 0 | 48* | -8 | UHRF1 ctr MBD2=6;MBD2 confirm=5
O=S1(=O)CC2c3ccc(F)cc3CN2CN1CCc1ccccc1 (configuration not stated) | -8 | -2 | -6 | -1 | -8
Cc1ccc(C)c(C(=O)OCC(=O)Nc2cccc(S(=O)(=O)NC3=NCCCCC3)c2)c1 | 18 | 1 | 0 | 17* | -4 | UHRF1 ctr MBD2=6;MBD2 confirm=3
O=C(Cn1cnc2scc(-c3cccc([N+](=O)[O-])c3)c2c1=O)NCc1ccco1 | 12 | 10 | -4 | 24* | -8 | UHRF1 ctr MBD2=23*;MBD2 confirm=17*
CC(=O)Nc1c2c(nn1-c1ccc(C)cc1)CS(=O)(=O)C2 | 1 | -3 | -1 | 70* | -9 | UHRF1 ctr MBD2=3;MBD2 confirm=1
CCC(CC)NC(=O)O[C@H]1CC[C@@]23CCCN2C(=O)CCC[C@H]3[C@H]1C | 1 | 3 | 2 | -2 | 3
COCCCNC(=O)CN1C(=O)C2CCCCN2C(=O)c2ccccc21 (configuration not stated) | 0 | -6 | -1 | 2 | -4
COc1ccc(S[C@]2(C(=O)N3CCCC3)CC(=O)N(c3ccccc3OC)[C@@H]2c2ccc(OC)cc2)cc1 | 0 | -3 | 4 | -2 | 2
SMILES | UHRF1 MBD2 ctr | LEDGF integ inh | PLC-gamma1 inh | MBD2 DNA inh | PLCb3 inh | others
COc1ccc2c(=O)c3c(=O)n(-c4ccccc4)c(-c4ccc(C)cc4)nc3oc2c1 | 11 | -1 | -1 | 19* | -9 | UHRF1 ctr MBD2=18;MBD2 confirm=68*
Cc1ccc([C@@H]2C[C@H]3[C@@H](CN2S(=O)(=O)c2ccc(C)cc2)C(=O)C[C@@H](c2ccccc2F)N3S(=O)(=O)c2ccc(C)cc2)cc1 | 27* | 5 | -3 | 15* | -2 | UHRF1 ctr MBD2=3;MBD2 confirm=3
CNc1cccccc1=S | 15 | 23* | -7 | 8 | -12
Cc1cccc(NC(=O)CNC(=O)c2cccc(-n3cccc3)c2)c1C | 69* | 5 | -1 | 31* | -8 | UHRF1 ctr MBD2=62*;MBD2 confirm=44*
COC(=O)[C@H](CC1(c2cn(S(=O)(=O)CC[Si](C)(C)C)c3ccccc23)C(=O)Nc2ccccc21)NC(=O)OC(C)(C)C (some centres not stated) | 4 | -8 | -20 | 0 | -27
O=C(OCC1OC(n2ncc(=O)[nH]c2=O)C(OC(=O)c2ccccc2)C1OC(=O)c1ccccc1)c1ccccc1 (configuration not stated) | 5 | -1 | 0 | 28* | -6 | UHRF1 ctr MBD2=4;MBD2 confirm=1
O=C(Nc1ccc(Nc2ccncc2)cc1)c1ccc(Nc2ccnc3ccc([N+](=O)[O-])cc23)cc1 | 32* | 0 | 4 | 16* | 1 | UHRF1 ctr MBD2=38*;MBD2 confirm=34*
CC(C)C(NS(=O)(=O)c1cccc2nsnc12)C(=O)N1CCn2c1nc1ccccc12 (configuration not stated) | 0 | -2 | 1 | 14* | 2 | UHRF1 ctr MBD2=2;MBD2 confirm=0
COc1cc(=O)n(C)c2ccccc12 | -3 | 1 | 2 | 2 | 3
O=C(/C=C/c1ccc(O)c([N+](=O)[O-])c1)c1ccc2ccccc2c1 | 0 | 3 | 5 | 44* | -3 | UHRF1 ctr MBD2=4;MBD2 confirm=-1
O=C(/C=C/c1ccccc1)Oc1ccc(C(=S)N2CCOCC2)cc1 | 28* | 2 | 2 | 12 | 0
O=C(Oc1coc(CSc2ncccn2)cc1=O)c1ccc([N+](=O)[O-])cc1 | -2 | -2 | -1 | -8 | 3
COc1ccc(C(=O)Nn2c(CC(C)C)nc3cc(OC)c(OC)cc3c2=O)c(OC)c1 | 34* | -5 | 0 | 2 | 0
